The values below come from PubChem BioAssay (Tox21).

Assay [1] in a line: A CellTox Green Cytotoxicity Assay to monitor cytotoxicity in HepG2 cells - 0 hour (AID 1224882). Note: nearly all actives have a fitted effect of over 35% in size. The method, boiled down:
(§1)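 HepG2 cells were seeded together with the CellTox Green dye at 600 cells/well, left 5 h at 37 C/5% CO2, then given compounds in DMSO. Fluorescence from dye bound to dead-cell DNA was read repeatedly over 40 h of treatment at 37 C.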

The nature of assay [2]: A CellTox Green Cytotoxicity Assay to monitor cytotoxicity in HepG2 cells - 32 hour (AID 1224883). Note: nearly all actives have a fitted effect of over 50% in size. The method, boiled down:
as §1

A short description of assay [3]: A CellTox Green Cytotoxicity Assay to monitor cytotoxicity in HEK293 cells - 8 hour (AID 1224884). Note: nearly all actives have a fitted effect of over 35% in size. A digest of the protocol: (§2)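 HEK293 cells premixed with CellTox Green dye were seeded at 600 cells/well and left 5 h at 37 C/5% CO2 before pin transfer of 23 nL compound in DMSO. Fluorescence from dye bound to dead-cell DNA was read during 40 h treatment.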
The nature of assay [4]: qHTS RealTime-Glo MT Cell Viability Assay in HEK293 cells - 24 hour (AID 1224886). Note: top concentration of the series differs between compounds; nearly all actives have a fitted effect of over 50% in size. A digest of the protocol:
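Homogeneous bioluminescent viability format in HEK293 cells (600 cells/well). Following 5 h at 37 C/5% CO2, 23 nL compound was pintooled; the signal was measured repeatedly during 40 h incubation.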
(In general: Quantitative high-throughput screening tests each substance at several concentrations.)

Assay [5] in a line: qHTS RealTime-Glo MT Cell Viability Assay in HEK293 cells - 8 hour (AID 1224887). Note: nearly all actives have a fitted effect of over 50% in size. Note: potency is the fitted concentration of half-maximal effect. A digest of the protocol:
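HEK293 cells mixed with RealTime-Glo reagents (NanoLuc plus cell-permeant prosubstrate) at 600 cells/well, preincubated 5 h at 37 C/5% CO2, then given 23 nL compound in DMSO. Nonlytic luminescence from viable cells was read at 0, 8, 16, 24, 32 and 40 h.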

Assay [6] in a line: A CellTox Green Cytotoxicity Assay to monitor cytotoxicity in HEK293 cells - 16 hour (AID 1224888). Note: nearly all actives have a fitted effect of over 35% in size. The method, boiled down:
as §2

The nature of assay [7]: qHTS RealTime-Glo MT Cell Viability Assay in HepG2 cells - 0 hour (AID 1224889). Note: nearly all actives have a fitted effect of over 50% in size. The method, boiled down: (§3)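 Cell number in HepG2 cultures estimated from NanoLuc luminescence generated by metabolic reduction of a prosubstrate by living cells. The homogeneous, nonlytic format allowed repeated reads at 0, 8, 16, 24, 32 and 40 h of compound exposure.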
The nature of assay [8]: A CellTox Green Cytotoxicity Assay to monitor cytotoxicity in HepG2 cells - 8 hour (AID 1224890). Note: nearly all actives have a fitted effect of over 45% in size. The method, boiled down: as §1
Assay [9] can be described thus: qHTS assay to identify small molecule antagonists of the estrogen receptor alpha (ER-alpha) signaling pathway using the BG1 cell line in the presence of 0.1 nM 17-beta-estradiol - cell viability counter screen (AID 1259241). Note: nearly all actives have a fitted effect of over 40% in size. A digest of the protocol: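 VM7Luc4E2 cells (endogenous full-length ER-alpha, 4xERE-luciferase), cultured 5 days in charcoal-stripped serum, exposed to compounds with 0.1 nM 17beta-estradiol (final) for 22 hr at 37C. Viability read in same wells as live-cell protease fluorescence after 30 min.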

Assay [10] is described as follows: qHTS assay to identify small molecule antagonists of the androgen receptor (AR) signaling pathway using the MDA cell line in the presence of 0.5 nM R1881 - cell viability counter screen (AID 1259242). Note: nearly all actives have a fitted effect of over 45% in size. Note: potency is the fitted concentration of half-maximal effect. The method, boiled down: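 MDA-kb2 cells (human breast carcinoma, stably carrying MMTV-luciferase reporter) were exposed to compounds with 0.5 nM R1881 (final) for 16 hr at 37C, 0% CO2; viability then read as live-cell protease fluorescence (CellTiter-Fluor, 30 min) in the same wells.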

In assay [11] the target is Estrogen receptor (Homo sapiens) (UniProt P03372). Description: qHTS assay to identify small molecule antagonists of the estrogen receptor alpha (ER-alpha) signaling pathway using the BG1 cell line in the presence of 0.1 nM 17-beta-estradiol (AID 1259244). Note: nearly all actives have a fitted effect of over 50% in size. Note: potency is the fitted concentration of half-maximal effect. The method, boiled down: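 VM7Luc4E2 cells (endogenous full-length ER-alpha, stable 4xERE-luciferase) were grown 5 days in phenol red-free medium with charcoal-stripped FBS, then exposed 22 h at 37C to compounds plus 0.1 nM (final) 17beta-estradiol; ONE-Glo luminescence read-out.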

The nature of assay [12]: qHTS assay to identify small molecule HDAC inhibitors (AID 1259364). Note: top concentration of the series differs between compounds; nearly all actives have a fitted effect of over 45% in size. A digest of the protocol:
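Wild-type HCT-116 cells were plated overnight, exposed to compounds for 2 h at 37 °C, then given HDAC-Glo class I/II luminogenic reagent for 30 min at room temperature before luminescence was read.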

The nature of assay [13]: qHTS assay to identify small molecule HDAC inhibitors - cell viability counter screen (AID 1259365). A digest of the protocol:
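Wild-type HCT-116 cells, 1,500/well, cultured overnight, then compound-treated 2 h at 37 C. Viability measured as ATP luminescence with CellTiter-Glo after 30 min at room temperature.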

Assay [14] is described as follows: qHTS assay to identify small molecule antagonists of the sonic hedgehog signaling (Shh) pathway - cell viability counter screen (AID 1259367). Note: nearly all actives have a fitted effect of over 55% in size. Note: potency is the fitted concentration of half-maximal effect. The method, boiled down:
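Using CellTiter-Fluor, viability of Gli1-Luc reporter 3T3 cells is read by fluorescence in the wells used for the Shh luciferase assay. Treatment lasts 23 hr with conditioned medium, then reagent 1 hr at 37C.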

Assay [15] in a line: qHTS assay to identify small molecule agonists of the sonic hedgehog signaling (Shh) pathway (AID 1259368; calls by dose curve; note: series mostly up to about 92 µM; nearly all actives have a fitted effect of over 15% in size). A digest of the protocol:
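NIH/3T3-derived 3T3Gli1-Luc cells carrying a stably integrated Gli1 response element–firefly luciferase reporter were plated, left 4 hr at 37 C, then given compounds in DMSO for 24 hr. Luminescence was read 30 min after adding luciferase reagent.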

The nature of assay [16]: qHTS assay to identify small molecule antagonists of the sonic hedgehog signaling (Shh) pathway (AID 1259369; calls by dose curve; note: nearly all actives have a fitted effect of over 45% in size; note: potency is the fitted concentration of half-maximal effect). The method, boiled down: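 NIH/3T3-derived 3T3Gli1-Luc cells with stably integrated Gli1-Luc reporter were preincubated 4hr at 37 C, then given compounds in DMSO plus Shh conditioned medium and incubated 24hr. Firefly luciferase luminescence read after 30min reagent at room temperature.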

A short description of assay [17]: qHTS assay to identify small molecule agonists of the sonic hedgehog signaling (Shh) pathway - cell viability counter screen (AID 1259366). Note: nearly all actives have a fitted effect of over 50% in size. Note: potency is the fitted concentration of half-maximal effect. A digest of the protocol: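 NIH/3T3-derived Gli1-Luc reporter cells, 2,000 per well, received compound after 4 h and were treated about 23 h at 37C. Viability measured in the same wells by CellTiter-Fluor fluorescence after 1 h.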

Assay [18] is described as follows: qHTS RealTime-Glo MT Cell Viability Assay in HepG2 cells - 16 hour (AID 1224885). Note: nearly all actives have a fitted effect of over 50% in size. A digest of the protocol:
as §3

The target of assay [19] is Androgen receptor (Homo sapiens) (UniProt P10275). The assay can be described thus: qHTS assay to identify small molecule antagonists of the androgen receptor (AR) signaling pathway using the MDA cell line in the presence of 0.5 nM R1881 (AID 1259243). A digest of the protocol: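 MDA-kb2 human breast carcinoma cells carrying an MMTV-luciferase reporter (AR- and GR-responsive) were plated, rested 5 hr at 37C, dosed with compounds, then stimulated with 0.5 nM R1881 (final) for 16 hr; luminescence was read after ONE-Glo.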

A short description of assay [20]: qHTS assay to identify small molecule phospholipidosis (PLD) inducers (AID 1259344; active = well fitted curve in the direction sought with a large enough effect; an effect the other way counts as inactive or inconclusive). A digest of the protocol:
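Fluorescent phospholipid staining (LipidTOX Red) measured by automated microscopy in fixed HepG2 cells after 24 h treatment; nuclei counterstained with Hoechst 33342; amiodarone as reference inducer.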

Inconclusive results are not listed. Active and inactive are the calls of the source. Unless noted, calls come from the whole dose curve; as a rule, active = well fitted curve in the direction sought with a large enough effect in the repeat runs; inconclusive = weak or mixed curves; inactive = no such curve, though single readings can be large; an effect the other way counts as inactive or inconclusive.

Estrogen receptor (Homo sapiens), sequence (P03372 whole entry, looked up): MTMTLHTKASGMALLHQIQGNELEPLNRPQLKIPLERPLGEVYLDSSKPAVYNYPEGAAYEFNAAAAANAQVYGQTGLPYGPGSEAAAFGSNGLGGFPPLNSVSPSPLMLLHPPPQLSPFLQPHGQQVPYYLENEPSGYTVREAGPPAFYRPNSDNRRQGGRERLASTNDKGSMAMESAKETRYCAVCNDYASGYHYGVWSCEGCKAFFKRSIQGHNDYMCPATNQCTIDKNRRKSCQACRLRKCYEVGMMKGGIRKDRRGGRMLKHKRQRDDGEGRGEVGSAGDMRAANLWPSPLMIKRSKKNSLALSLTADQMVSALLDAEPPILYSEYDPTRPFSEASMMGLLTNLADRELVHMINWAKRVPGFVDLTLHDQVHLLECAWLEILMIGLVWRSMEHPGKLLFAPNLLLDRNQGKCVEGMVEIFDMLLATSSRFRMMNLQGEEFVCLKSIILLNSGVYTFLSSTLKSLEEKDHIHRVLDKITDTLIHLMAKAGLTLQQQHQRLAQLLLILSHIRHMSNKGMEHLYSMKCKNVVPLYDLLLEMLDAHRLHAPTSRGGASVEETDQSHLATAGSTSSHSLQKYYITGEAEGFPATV
Androgen receptor (Homo sapiens), sequence (P10275 whole entry, looked up): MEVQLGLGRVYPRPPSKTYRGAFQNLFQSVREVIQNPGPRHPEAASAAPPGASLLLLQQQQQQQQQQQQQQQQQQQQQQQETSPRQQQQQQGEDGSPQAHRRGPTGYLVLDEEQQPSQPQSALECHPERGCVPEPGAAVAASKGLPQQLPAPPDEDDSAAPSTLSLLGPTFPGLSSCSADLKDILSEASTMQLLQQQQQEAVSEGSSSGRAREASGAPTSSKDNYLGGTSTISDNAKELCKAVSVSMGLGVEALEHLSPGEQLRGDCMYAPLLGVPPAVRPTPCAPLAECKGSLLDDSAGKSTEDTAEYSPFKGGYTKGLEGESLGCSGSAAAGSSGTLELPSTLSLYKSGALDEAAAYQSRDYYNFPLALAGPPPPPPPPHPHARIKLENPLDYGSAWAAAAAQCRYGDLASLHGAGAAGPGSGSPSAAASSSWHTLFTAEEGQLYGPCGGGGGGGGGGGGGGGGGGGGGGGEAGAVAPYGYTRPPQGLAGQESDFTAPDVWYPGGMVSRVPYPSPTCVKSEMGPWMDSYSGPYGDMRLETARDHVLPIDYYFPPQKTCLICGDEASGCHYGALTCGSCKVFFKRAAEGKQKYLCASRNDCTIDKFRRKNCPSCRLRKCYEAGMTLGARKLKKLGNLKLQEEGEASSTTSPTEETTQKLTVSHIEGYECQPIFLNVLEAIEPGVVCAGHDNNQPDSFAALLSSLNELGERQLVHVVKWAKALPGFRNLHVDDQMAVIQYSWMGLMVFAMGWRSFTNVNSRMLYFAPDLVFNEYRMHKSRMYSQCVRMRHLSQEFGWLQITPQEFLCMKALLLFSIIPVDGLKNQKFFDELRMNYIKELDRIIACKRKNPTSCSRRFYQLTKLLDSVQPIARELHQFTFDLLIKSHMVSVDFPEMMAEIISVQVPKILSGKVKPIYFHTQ

Turning to `CC(C)(C)c1ccc(S)cc1`, the Potency entry in assay [1], in assay [2], in assay [3], in [4], in assay [5] and in [6] was “inactive” in each case. Further, the Potency result in assay [7], in assay [8], in assay [9], in [10], in assay [11] and in assay [12] was “inactive” in each case. In addition, the Potency entry in [14] and in [16] was “inactive” throughout. The molecule was classed as inactive in assay [13] and in [15].
Consider `O=C(Cl)c1c(Cl)cccc1Cl`, for which the Potency entry in assay [1], in assay [2], in [3], in assay [4], in assay [5] and in [6] was “inactive” throughout. For the same molecule, the Potency entry in assay [7], in [8], in assay [9], in assay [10], in assay [11] and in assay [12] was “inactive” in each case. Besides, the Potency result in [17], in assay [14] and in assay [16] was “inactive” in each case. The outcome in assay [13] and in assay [15] was inactive.
Regarding `CC(C)(C)c1cc(O)c(C(C)(C)C)cc1O`, the Potency entry in [1], in [2], in assay [3], in assay [18], in [6] and in assay [7] was “inactive” throughout. In addition, the Potency result in [8] and in [12] was “inactive” each time. For the same molecule, the Potency in assay [5] is 15.5 µM (active); in assay [10], 54.5 µM (active); in [19], 19.3 µM (active); in assay [11], 43.3 µM (active); in assay [17], 61.1 µM (active); in [16] it was 30.6 µM (active). The outcome in assay [13] and in assay [15] was inactive.
As for `c1ccc(CNCc2ccccc2)cc1`, the Potency entry in assay [1], in assay [2], in assay [3], in assay [4], in assay [5] and in assay [6] was “inactive” each time. For the same molecule, the Potency entry in assay [7], in assay [8], in assay [9], in assay [10], in assay [11] and in [12] was “inactive” throughout. Also, the Potency result in assay [17], in assay [14] and in assay [16] was “inactive” each time. Further, the outcome in [13] and in assay [15] was inactive.
For the molecule `CC(C)(C)C(=O)OCOP(=O)(COCCn1cnc2c(N)ncnc21)OCOC(=O)C(C)(C)C`, the Potency result in [1], in assay [2], in [3], in [18], in assay [5] and in [6] was “inactive” each time. In addition, the Potency entry in [7], in assay [8], in [9], in [10], in assay [20] and in assay [12] was “inactive” each time. The result in assay [13] and in assay [15] was inactive. Also, the Potency was 10.6 µM (active) in [17], 9.44 µM (active) in [14] and 2.98 µM (active) in [16].
With `NCc1ccccc1`, the Potency entry in [1], in assay [2], in assay [3], in assay [18], in assay [5] and in assay [6] was “inactive” throughout. Also, the Potency result in assay [7], in assay [8], in assay [9], in assay [10], in [12] and in assay [14] was “inactive” each time. Also, the Potency entry in assay [16] is “inactive”. For the same molecule, the outcome in [13] and in [15] was inactive.
In the case of `O=C(O)Cc1cc(I)c(Oc2ccc(O)c(I)c2)c(I)c1`, the Potency entry in [1], in [2], in [3], in assay [5], in assay [6] and in assay [8] was “inactive” each time. Moreover, the Potency entry in [9], in [10], in assay [20], in assay [12], in assay [17] and in [14] was “inactive” throughout. In addition, in [16], the Potency entry is “inactive”. Moreover, the molecule was called inactive in assay [13] and in [15].
Turning to `CC(C)c1cccc(C(C)C)c1NC(=O)NS(=O)(=O)c1cc(C(C)(C)O)co1`, the Potency entry in assay [1], in [2], in assay [3], in [4], in assay [5] and in [6] was “inactive” throughout. Besides, the Potency result in [7], in assay [8], in [9], in assay [10], in assay [12] and in [17] was “inactive” in each case. Also, the Potency result in assay [16] was “inactive”. Also, the outcome in assay [13] and in assay [15] was inactive.
`CC(C)CC=O`: the Potency entry in [1], in [2], in [3], in assay [5], in assay [6] and in assay [7] was “inactive” in each case. Besides, the Potency entry in assay [8], in [9], in [10], in [11], in [12] and in [17] was “inactive” each time. The Potency result in assay [14] and in [16] was “inactive” each time. The molecule was classed as inactive in assay [13] and in assay [15].
